Experimental data reported in PubChem BioAssay AID1766 (National Center for Advancing Translational Sciences (NCATS), 2009).
The campaign covered roughly 290,000 compounds. Fewer than 10 were called active. Roughly 3% stayed inconclusive and do not appear here. Calls follow the shape of the dose curve; as a rule, active = well fitted curve in the direction sought with a large enough effect in the polarisation (not every such curve was filed as active); inconclusive = small, poorly fitted or top-dose-only effect, or effect the other way, or a change in a side signal; inactive = no such curve, though single readings can be large or run the other way; the % refers to the polarisation. These entries were drawn from the full list.

test: qHTS Assay for Inhibitors Targeting the Menin-MLL Interaction in MLL Related Leukemias: Competition With Fluorescein Labeled MLL-derived Peptide; conditions: Fluorescence polarization, fluorescein-MLL peptide displacement from menin; series mostly up to 61.4 µM; FP activity change: at the top concentration; also: % of control where 0% means no effect
Description: qHTS Assay for Inhibitors Targeting the Menin-MLL Interaction in MLL Related Leukemias NIH Chemical Genomics Center [NCGC] NIH Molecular Libraries Probe Centers Network [MLPCN] MLPCN Grant: MH084875-01A1 Assay Submitter (PI): Jolanta Grembecka, Tomasz Cierpicki, University of Virginia Translocations of the MLL (Mixed Lineage Leukemia) gene are frequently found in human leukemias affecting both children and adults. Fusion of MLL to one of more than 60 genes results in generation of oncogenic proteins upregulating Hox genes, which are vital to blood cell development. Patients harboring fusion of the MLL gene suffer from aggressive leukemias and respond poorly to available therapies. All of the oncogenic fusion proteins have a preserved N-terminal fragment of MLL that has been identified to interact with menin. It has been recently discovered that association with menin is critical to the leukemogenic activity of the MLL fusion oncoproteins. Selective targeting of the menin-MLL interaction could provide an attractive therapeutic approach to develop novel drugs for MLL-related leukemias. Small molecules blocking the menin-MLL interaction should reverse the oncogenic potential of MLL fusion proteins. We have developed and optimized a fluorescence polarization-based assay for the identification of Menin-MLL inhibitors. The assay was run employing two different MLL-derived peptides. The present assay uses a 12 amino acid peptide labeled with fluorescein at its N-terminus. This peptide consists of the menin high affinity binding motif from MLL and is potently bound by menin. Another peptide with a mutated sequence, labeled with Texas Red, was used in parallel as a less stringent screen for inhibitors.
The Menin protein, the MLL-wild type (w.t.) derived peptide (N-terminal 12 amino acids), the MLL-derived peptide labeled with Texas Red and the MLL-w.t. peptide labeled with Fluorescein were kindly supplied by laboratory of Dr. Jolanta Grembecka, University of Virginia. All protein and peptide solutions were stored in single use aliquots at -80C. The Eu3+ Cyrptate-conjugated mouse monoclonal antibody anti-6 Histidine (Eu3+-AB) and the Streptavidin-XL665 conjugate (XL665) were purchased from Cisbio International (Bedford, MA). All antibody and XL665 conjugate solution stocks were stored in single use aliquots at -20C. The Buffer components for all assays were purchased from Sigma-Aldrich (St. Louis, MO) and Invitrogen (Carlsbad, CA). FP Assay Reagents: 1. FP reaction buffer: 50 mM Tris-HCl pH 7.5, 50 mM NaCl, 1mM DTT. Before use, 0.05% BSA is added. 2. Menin protein, MLL-w.t. labeled with fluorescein, MLL-mutant peptide labeled with texas red. Stored in singe use aliquots at -80C. 3. MLL-w.t. unlabeled peptide as positive control: 10 uM final in FP buffer. FP Assay Procedure: 1. Prepare Menin at 200 nM, MLL-w.t.-fluorescein at 25 nM, and MLL-mutant-texas red at 50 nM mixture in FP buffer. 2. Prepare Menin at 200 nM, MLL-w.t.-fluorescein at 25 nM, MLL-mutant-texas red at 50 nM, and 10 uM MLL-w.t. unlabeled mixture in FP buffer. 3. Prepare MLL-w.t.-fluorescein at 25 nM and MLL-mutant-texas red at 50 nM mixture in FP buffer. 3. Dispense 4 ul per well of reagent in step 1 in columns 2, 4 - 48 in a black 1536 well plate, dispense 4 ul per well of reagents from steps 2 and 3 in columns 1 and 3 respectively. Incubate plate at ambient for 15 minutes. 4. Transfer 23 nl per well of compound to plate and incubate at ambient for 1 hr. 5. Read fluorescence polarization for each label using the PerkinElmer Envision. Envision protocol for fluorescein: FITC FP Dual Enh Mirror, Excitation filter 480, Emission filter (1) P-pol 535, Emission filter (2) S-pol 535 Envision protocol for texas red: FP Dual Enh Mirror, Excitation filter 555, Emission filter (1) P-pol 632, Emission filter (2) S-pol 632

FP activity change, inactive:
Cc1ccc(-c2noc(C3CCCN(C(=O)c4cccc(Cl)c4)C3)n2)o1 (stereo not drawn) -0.951%, CS(=O)(=O)N1CCc2nc(-c3ccccc3)sc2C1 2.34%, Cc1cc(C)c(NC(=O)CN2CCCCCC2)c(C)c1 -5.8%, COc1ccccc1-c1sc2ccccc2c1-c1ccc(C(C)=O)cc1 -1.43%, CCCC(C(=O)NC1CCCC1)N(C(=O)Cn1nnc(-c2ccc(C)o2)n1)c1cccc(O)c1 (stereo not drawn) -0.769%, Cc1ccc(CSc2nsc(C)c2C#N)cc1 7.64%, Cn1cc(S(=O)(=O)Nc2ccc(Cl)cc2Cl)c(=O)n(C)c1=O -8.92%, CCc1ccc(C(=O)NN=C2CCCCCC2)s1 1.51%, CCOc1ccccc1N1C(=O)CC(Sc2nccc(C)n2)C1=O (stereo not drawn) -0.762%, COc1cccc(-c2noc(C3CCCN(C(=O)c4ccc(F)cc4)C3)n2)c1 (stereo not drawn) -1.5%, O=S(=O)(Cc1cc(Cl)nc(-c2cccnc2)n1)c1ccccc1 0.869%, Cc1noc(C)c1-c1ccc2ncnc(NCc3ccc4[nH]ccc4c3)c2c1 -0.0639%, CCN(CC(=O)NCC(=O)Nc1cccc(C)c1C)Cc1ccccc1 3.07%, CCCSc1nc2sc3c(c2c(=O)n1-c1ccc(OC)cc1)CCN(C)C3 13%, COc1ccccc1-c1cnn2c(N3CCOCC3)cc(C)nc12 37.1%, CCC1CCCCN1C(=O)CSc1nc2c(c(=O)n1C)SC(C)C2 (stereo not drawn) -0.813%, C=CCNC(=S)/N=c1/ccccn1Cc1ccccc1 -0.235%, COc1cc2ccccc2cc1C(=O)N(CCN(C)C)c1nc2c(F)cccc2s1 -2.7%, CC1CN(C(=O)CCC(=O)NC2CCN(Cc3ccccc3)CC2)c2ccccc2O1 (stereo not drawn) 0.0632%, COc1ccc(CC(=O)N/N=C/c2cc([N+](=O)[O-])cc(Br)c2O)cc1 19.4%, O=C(Nc1ccccc1)c1ccc2c(c1)OCCCO2 -0.0609%, Cc1ccc(NC(=O)NC(=O)c2ccccc2)cc1F -0.471%, COc1ccccc1CN1CCCC(N2CCN(c3ccc(F)cc3)CC2)C1 (stereo not drawn) -0.994%, Cc1[nH]c(C)c(S(=O)(=O)N2CCN(c3cccc(C(F)(F)F)c3)CC2)c1C(=O)N1CCCCC1 -4.51%, COc1cccc(N(C(=O)c2snc(C(N)=O)c2N)C(C(=O)NCC2CCCO2)c2c[nH]c3ccccc23)c1 (stereo not drawn) 6.5%, COc1ccccc1OCCOc1ccc(/C=C2\C(=N)N3N=C(C)SC3=NC2=O)cc1 -0.066%, C=C1CCN(Cc2ccc(OC)cc2)S(=O)(=O)c2ccccc21 -1.07%, CC1Sc2ccc(S(=O)(=O)CCC(=O)NCc3ccccc3Cl)cc2NC1=O (stereo not drawn) -0.854%, CC(O)c1ccc(OCCN(C)c2ccccn2)cc1 (stereo not drawn) 0.254%, CC(O)COc1ccccc1 (stereo not drawn) -1.98%, CN(CC(=O)Nc1ccc(F)cc1)C(=O)c1ccc(-c2ccc(Cl)cc2)o1 0.512%, CC(C)[C@@H]1COC(c2cccc(C3=N[C@H](C(C)C)CO3)c2)=N1 1.68%, COc1ccc(OCc2cc(C(=O)N3CCCC3)no2)c2ccccc12 -0.316%, c1cnc(N2CCN(c3ccc4ccccc4n3)CC2)nc1 -2.01%, Cc1cc(=O)n2[nH]c(-c3cccc(Cl)c3)cc2n1 -4.41%, CCCCCC(O)(CCN1CCCCC1)c1ccccc1 (stereo not drawn) -1.88%, Cc1cc(C)cc(OCC(=O)NC(C)c2ccccc2)c1 (stereo not drawn) 6.39%, O=c1[nH]cccc1-c1nc2ccccc2n1Cc1ccc(Cl)cc1 -1.47%, CCCc1cc(=O)n2[nH]c(C)c(-c3ccc(Cl)cc3)c2n1 -3.54%, O=C1CCN(CCc2ccccc2)CCN1CCOc1ccccc1 -5.61%, Cc1cc(C)c(C#N)c(Nc2cccc(Br)c2)n1 -1.91%, O=C(NCCS(=O)(=O)N1CCN(c2ccccc2F)CC1)c1ccc(Br)o1 -2.26%, CCc1ccccc1OCC(=O)Nc1ccc2c(c1)OCCO2 -1.07%, Oc1ccc(C2Nc3cccc4cccc(c34)N2)cc1 1.81%, Cc1ccc(-c2csc(NC3OC(=O)c4ccccc43)n2)cc1 (stereo not drawn) 0.604%, Cc1n[nH]c(=O)c2c1nnn2Cc1ccc(F)cc1 1.28%, COc1ccc(NC(=O)C/C(C)=N/NC(=O)c2cnccn2)cc1Cl -0.652%, CS(=O)(=O)N1CCN(C(=O)CSc2ccccc2)CC1 0.441%, COc1ccc2c(c1)c(C(=O)N/N=C/c1cccs1)c(C)n2C -1.26%, CC(C)OC(=O)c1ccc(COc2ccc3ccc(=O)oc3c2)o1 0.0912%, CNC(=O)c1sc(Nc2ccc(OCc3ccccc3)cc2)nc1C -0.434%, Cc1cccc(C)c1NC(=S)N1CCCCCC1 10.5%, Cc1ccc(O)c(CNc2nc3ccccc3[nH]2)c1 0.249%, COCCNC(=O)c1ccc2nc(Cc3ccc(OC)c(OC)c3)oc2c1 0.18%, CCCc1cc(=O)[nH]c(SCC(=O)N2C(C)CCCC2C)n1 (stereo not drawn) 1.47%, COc1cc(CNCc2ccc(OC)c3ccccc23)cc(OC)c1OC -0.733%, Cc1ccc2oc(C(=O)N3CCN(C)C[C@@H]3C(C)C)c(C)c2c1 -0.0815%, O=C(Nc1cccc(C(F)(F)F)c1)c1cc(Br)cc(Br)c1O -4.54%, CC(C)(C)c1ccc(SCCc2ccncc2)cc1 -0.793%, COc1ccc(C(C(=O)NC(C)(C)C)N(Cc2ccc(F)cc2)C(=O)CCC(=O)Nc2cc(C)on2)cc1 (stereo not drawn) 5.96%, CCOC(=O)c1ccc(NC(=O)Cc2cccs2)cc1 3.73%, CCOc1ccc(N/C=C/C(=O)c2ccccc2)cc1 -1.74%, COc1ccc(N2CCN(S(=O)(=O)CCNC(=O)C34CC5CC(CC(C5)C3)C4)CC2)cc1 -5.62%, COc1ccc(/C=N/OCc2ccccc2C#N)c(OC)c1 -2.05%, CCn1c(SCC(=O)NC2CC2)nnc1-c1ccccc1OC 0.14%, COc1cc2ccccc2cc1C(=O)Nc1ccccc1C -3.04%, CSCCNC(=O)c1ccc2nc(Cc3ccccc3F)oc2c1 2.14%, CC(c1ccccn1)N(C)C(=O)c1ccc2nc(Cc3cccc(Cl)c3)oc2c1 (stereo not drawn) 1.12%, CCCOc1ccc(/C=N/NC(=O)C2CC2)c(OCCC)c1 -5.37%, O=C(CN1CCc2cc3c(cc2C1)OCCCO3)Nc1ccccc1 1.44%, CCn1cc(/C=C(\NC(=O)c2cc(OC)c(OC)c(OC)c2)C(=O)N2CCN(C)CC2)c2ccccc21 0.178%, COc1cccc(NC(=O)C2CCCN(c3ncnc4c3nc3n4CCCCC3)C2)c1 (stereo not drawn) 0.562%, CCCc1ccc(OCCNC(=O)c2ccccc2Br)cc1 -4.26%, O=S(=O)(NCc1ccc(Cl)cc1Cl)c1cccs1 -3.15%, CC(CN1CCCCC1)c1ccccc1 (stereo not drawn) 4.36%, COc1ccc(/C(C)=N\NC(=O)c2ccc(-c3ccccc3)cc2)c(F)c1 -4.21%, Cc1ccccc1NC(=O)CSc1nc2ccc(Nc3nc(N4CCOCC4)nc(N4CCOCC4)n3)cc2s1 1.23%, CCOC(=O)Nc1ccc2c(c1)N(C(=O)CCCl)c1ccccc1[S@]2=O -0.773%, CSc1nccc(NC(=O)c2ccc(C(C)(C)C)cc2)n1 -1.11%, O=C(c1cc(COc2cccc(C(F)(F)F)c2)on1)N1CCSCC1 1.74%, Oc1ccccc1-c1cc(-c2ccc(Cl)cc2)n[nH]1 -1.42%, CC1CCC2CCCCC2N1C(=O)c1cc([N+](=O)[O-])cc([N+](=O)[O-])c1 (stereo not drawn) 1.44%, Cc1ccc(C(=O)Nc2nnc(C3=COCCO3)o2)cc1C -0.415%, N#C[C@]1(S(=O)(=O)c2ccccc2)C[C@@H]2ON=C(c3cccc(Br)c3)[C@@H]2C1 6.98%, O=C(N/N=C/c1cccc(OCc2ccccc2)c1)c1ccc(Br)o1 2.42%, N#CC(C#N)=CN=c1ccn(Cc2ccc(Cl)cc2Cl)cc1 -5.78%, FC(F)(F)C1CCCN(c2nsc3ccccc23)C1 (stereo not drawn) -1.66%, N=c1oc2ccccc2cc1C(=O)NCc1ccccc1 15.1%, COCCCNc1nc2c(-c3cccc(C)c3)nnn2c2ccc(Cl)cc12 -4.76%, O=C(NCCNc1ccccc1[N+](=O)[O-])c1ccccc1F -2.51%, N#CCc1ccc(NC(=O)c2ccccc2C(=O)Nc2ccc(CC#N)cc2)cc1 -1.6%, CCn1cc(CN2CCC(C(=O)Nc3cccc(-c4cccc(Cl)c4)c3)CC2)c(C)n1 -0.667%, Cc1ccc(CCNC(=O)c2ccc3nc4ccccc4c(=O)n3c2)cc1 -0.476%
